Data on 40 compounds can be found in PubChem BioAssay (Tox21).

Records with an inconclusive call do not appear. Entries that show only a call come without a potency. Active and inactive are the calls of the source. Calls follow the shape of the full dose curve.

The assay is described as follows: p53 small molecule agonists, cell-based qHTS assay with human liver microsomes (AID 1963577).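 Also: p53 response element beta-lactamase reporter cells with liver microsomes plus NADPH.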 The following applies: HCT-116 p53RE-bla with human liver microsomes, ratio, 16 h; series mostly up to 66 µM; activation: at the top concentration. An excerpt: National Center for Advancing Translational Sciences [NCATS]
Division of Preclinical Innovation [DPI]
U.S. Environmental Protection Agency [EPA]
National Institutes of Environmental Health Sciences [NIEHS]
National Toxicology Program [NTP]
U.S. Food and Drug Administration [FDA]
p53, a tumor suppressor protein, is activated following cellular insult, including DNA damage and other cellular stresses. The activation of p53 regulates cell fate by inducing DNA repair, cell cycle arrest, apoptosis, or cellular senescence. The activation of p53, therefore, is a good indicator of DNA damage and other cellular stresses. […] The activation of the reporter gene under culture conditions can be detected by fluorescence intensity.
Tox21 Assay Protocol Summary:
The p53RE-bla cells were dispensed at 4,000cells/3ul/well in 1536-well black-clear bottom plates. After the assay plates were incubated at 37 C, 5% CO2 incubator for 5 hours, 23 nL of compounds dissolved in DMSO, positive controls or DMSO only was transferred to the assay plate. Following compound addition, 3 uL of human liver microsomes (XenoTech, Kansas City, KS) at final concentration of 0.5 mg/mL and 1uL of Beta-Nicotinamide adenine dinucleotide 2-phosphate (NADPH) at final concentration of 0.5 mg/mL were transferred to the assay plate. The plates were incubated at 37 C for 16 hours. 1 uL of LiveBLAzer detection mixture was added to each well and the plates were incubated at room temperature in the dark for 2 h.
(In general: Quantitative high-throughput screening tests each substance at several concentrations.)
Regarding `CCOC(=O)/C=C\C(=O)OCC`, the Potency entry was “inactive”.
Turning to `O=C(Nc1ccccc1SSc1ccccc1NC(=O)c1ccccc1)c1ccccc1`, the Potency entry was “inactive”.
The same measure, in the same setting: next, `CC(C)(C)NC(=O)[C@H]1CC[C@H]2[C@@H]3CC[C@H]4NC(=O)C=C[C@]4(C)[C@H]3CC[C@]12C`: “inactive”.
With `CCCCC(CC)COC(=O)CCCCC(=O)OCC(CC)CCCC` (stereo not given), the “activation” value was 2.89% (inactive).
As for `CCCCCC(N)=O`, the Potency result was “inactive”.
Consider `O=[N+]([O-])C(CO)(CO)CO`, for which the Potency entry was “inactive”.
Take `Clc1ccccn1`: the Potency result is “inactive”.
As to `Cc1cc(C2(c3cc(C)c(O)cc3C)OS(=O)(=O)c3ccccc32)c(C)cc1O`, the Potency result was “inactive”.
Take `O=C(CC(C(=O)OC1CCCCC1)S(=O)(=O)O)OC1CCCCC1` (stereo not given): the “activation” value is 1.31% (inactive).
Regarding `COC(=O)c1ccccc1`, the Potency entry was “inactive”.
With `CCOC(=O)C(C#N)=C(c1ccccc1)c1ccccc1`, the Potency entry was “inactive”.
In the case of `CS(=O)(=O)OCCCCOS(C)(=O)=O`, the Potency entry is “inactive”.
As to `C=CC(=O)OCCCC`, the “activation” value is -4.76% (inactive).
For `CC(C)[N+](C)(CCOC(=O)C1c2ccccc2Oc2ccccc21)C(C)C`, the Potency result was “inactive”.
Consider `CC(=O)O[C@]1(C(C)=O)CC[C@H]2[C@@H]3C[C@H](C)C4=CC(=O)CC[C@]4(C)[C@H]3CC[C@@]21C`, for which the “activation” value is 2.8% (inactive).
Take `Cc1c(C(N)=O)cc([N+](=O)[O-])cc1[N+](=O)[O-]`: the “activation” value was -3.84% [at 30.3 µM] (inactive).
In the case of `OB(O)O`, the Potency result is “inactive”.
As for `CCCCOCCOC(=O)c1ccccc1C(=O)OCCOCCCC`, the Potency entry is “inactive”.
Consider `CCNC(=S)NCC`, for which the Potency result was “inactive”.
For the compound `O=C1CCCCCCCCCCC1`, the Potency result was “inactive”.
As for `O=C(O)CC(O)C(=O)O` (stereo not given), the Potency result was “inactive”.
In the case of `CCCCC(CC)COC(=O)/C=C/c1ccc(OC)cc1` (stereo not given), the Potency result is “inactive”.
With `O=C(O)CCCCCCCCC(=O)O`, the Potency entry was “inactive”.
As for `COC(=O)C(C)Oc1ccc(Oc2ncc(C(F)(F)F)cc2Cl)cc1` (stereo not given), the Potency entry was “inactive”.
As for `NC(=O)NC(N)=O`, the Potency entry is “inactive”.
For `Oc1ccccc1`, the Potency result is “inactive”.
Turning to `Cc1cccc2n[nH]nc12`, the Potency result is “inactive”.
Consider `Nc1cccc(C(F)(F)F)c1`, for which the Potency entry was “inactive”.
Still for that read-out and setting: the same measure for `Cc1ccc2c(n1)Oc1ccc(C(C)C(=O)OCC(=O)N(C)C)cc1C2` (stereo not given): “inactive”.
The same measure, in the same setting: the same measure for `CC(=O)c1ccccc1`: “inactive”.
Turning to `CCCCC(CC)CO` (stereo not given), the Potency entry was “inactive”.
In the case of `COC(=O)CC(=O)OC`, the “activation” value is -3.21% (inactive).
As to `Nc1ccc(O)c(C(=O)O)c1`, the Potency result is “inactive”.
For the compound `CN(N=O)C(=O)N[C@@H]1[C@@H](O)[C@H](O)[C@@H](CO)O[C@@H]1O`, the Potency entry is “inactive”.
On to `CC#C[C@]1(O)CC[C@H]2[C@@H]3CCC4=CC(=O)CCC4=C3[C@@H](c3ccc(N(C)C)cc3)C[C@@]21C`, for which the “activation” value was -8.37% (inactive).
`C=C(C)C(N)=O`: the Potency result was “inactive”.
In the case of `COC(=O)CCCCC(=O)OC`, the “activation” value was -1.48% (inactive).
As to `O=C(O)Cc1ccccc1Nc1c(Cl)cccc1Cl`, the Potency entry is “inactive”.
Take `O=[N+]([O-])c1cccc(Cl)c1`: the Potency result was “inactive”.
For the compound `O=C(O)CC(C(=O)O)C(CC(=O)O)C(=O)O` (stereo not given), the Potency result was “inactive”.
